# Activity calls are given as the source filed them.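 Rule for the calls: active = z-score of at least 1.8 in each of two replicates, scored against plate mean and spread of sample wells; inactive = the rest.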
# Experiment: galactose survival enhancers in mitochondrial complex I cybrids – cell-based, galactose medium, ATP luminescence, primary screen (AID 1645843);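 note: positive z means more ATP and so rescue of galactose-driven cybrid death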
# Conditions: complex I mutant cybrid cells, 72 h, hits give high values
row,Compound,z-score
1,COc1c(F)cc(C(=O)N2CCNC(=O)C2Cc2ccccc2)cc1F (stereo not given),-0.455 (inactive)
2,COc1ccccc1-c1noc(CN2CCOC2=O)n1,1.68 (inactive)
3,CC(C)=CCC/C(C)=C/CNCCCc1ccncc1,-0.52 (inactive)
4,CC(CCCC(C)(C)O)CCNCC1(CO)CCC1 (stereo not given),-0.48 (inactive)
5,CCC1CN(C(=O)c2cc(-c3cnn(C)c3)nc3c(C)c(C)ccc23)CCO1 (stereo not given),3.04 (active)
6,CC(C)c1n[nH]c2c1CN(C(=O)C1CCCCCC1)CC2,-0.485 (inactive)
7,CCC(CC)CN1CCC(N2CCSCC2)CC1,-0.55 (inactive)
8,Cc1cc(C)c(-n2cccn2)c(-c2nc3c(cnn3C(C)C)[nH]2)c1,-0.485 (inactive)
9,Cn1cc(-c2cc(C(=O)N3CCc4ccccc4C3)c3cc(F)ccc3n2)cn1,1 (inactive)
10,COc1ccc(F)cc1-c1ccc2ccccc2n1,-0.15 (inactive)
11,Cc1cccc2ncn(C3CC(C)(C)NC(C)(C)C3)c(=O)c12,-0.515 (inactive)
12,Cc1sc2ccccc2c1-c1ccn(CC(=O)Nc2ccnn2C(C)C)n1,-0.855 (inactive)
13,CC(C)(O)c1cn(C2CCN(C(=O)CCC(=O)N3CCCCCC3)CC2)nn1,-0.545 (inactive)
14,Cc1ccccc1-c1cccc(C(=O)c2nccn2C)c1,-0.54 (inactive)
15,CCN(C)Cc1ccc(-c2nc(C(F)(F)F)c(C)c(=O)[nH]2)cc1,0.97 (inactive)
16,CCN(Cc1ccncc1)C(=O)c1cc(-c2cnc(C)nc2)nc2c(C)cccc12,-0.835 (inactive)
17,CC(C)N(C)C(=O)c1cc(-c2cnc(C(C)(C)C)nc2)nc2cc(F)ccc12,-0.525 (inactive)
18,Cc1cc(C)c(CN[C@@H](C)C(C)C)c(C)c1CO,-0.51 (inactive)
19,CC(C)n1cc(C(=O)N2CCCC(c3ccccc3)C2)cn1 (stereo not given),-0.54 (inactive)
20,Cc1nn(C)cc1-c1ccnc(N2CCCC(c3nc4c(C)cccc4[nH]3)C2)n1 (stereo not given),-1.2 (inactive)

row,Compound,z-score
1,Cc1ccn2cc(Cn3cnc4ccc(F)cc4c3=O)nc2c1,0.645 (inactive)
2,CCCc1cn(C2CCN(C(=O)CC3CC(C)(C)NC(C)(C)C3)CC2)nn1,-0.53 (inactive)
3,CC(C)CCC(=O)N1CCCCC1CCc1ccc(O)cc1 (stereo not given),-0.375 (inactive)
4,CC(=O)c1c(C)cc(C)c(CNC(C)CCCC(C)(C)O)c1C (stereo not given),-0.52 (inactive)
5,Cc1cnc(CN(C)Cc2ccc(-c3nc(C(F)(F)F)c(C)c(=O)[nH]3)cc2)[nH]1,-0.58 (inactive)
6,CCC(CC)(CCC#N)CNC1CCOC(C)(C)C1 (stereo not given),-0.485 (inactive)
7,Cc1ccc2c(C(=O)N3CCCCC3C)cc(-c3cnn(C(C)C)c3)nc2c1 (stereo not given),-0.16 (inactive)
8,CCn1cc(-c2cc(C(=O)N3CCCCCC3)c3cccc(C)c3n2)cn1,0.305 (inactive)
9,O=C(c1ccc(-n2ccnc2)cc1)N1CCc2[nH]nc(-c3ccccc3)c2C1,-1 (inactive)
10,O=C(c1cc(-c2cncnc2)nc2cc(F)ccc12)N1CCCC1Cc1cccnc1 (stereo not given),0.765 (inactive)
11,CCCC(CCC)N[C@H](CO)Cc1ccccc1,-0.345 (inactive)
12,Cc1ccc(C(=O)NCC2CCCN(C(=O)C3CC3)C2)cn1 (stereo not given),-0.52 (inactive)
13,COc1cccc(CC(=O)NCc2ccc(Cl)s2)c1,-0.145 (inactive)
14,CN(C)Cc1cn(CC2CCN(C(=O)CC3CCCCCC3)CC2)nn1,-0.47 (inactive)
15,Fc1ccc(-n2cc(-c3ccnc(NCc4cnc5ccccn45)n3)cn2)cc1,-0.035 (inactive)
16,CC(C)Oc1cccc(C(=O)N2CCC(Cn3cc(C4CC4)nn3)CC2)c1,-0.515 (inactive)
17,Cc1nn(C)c(C)c1-c1ccnc(N(C)Cc2cnn(C(C)C)c2)n1,0.67 (inactive)
18,CCCCn1nnnc1NC(=O)NC1CCN(Cc2ccncc2)CC1,-0.755 (inactive)
19,Cn1ccnc1-c1ccccc1C(=O)N1CCN(Cc2cccc(Cl)c2)CC1,0.665 (inactive)
20,Cc1cc(NC(=O)Cn2ccc(-c3ccsc3)n2)n(-c2ccccn2)n1,1.83 (inactive)
